Assay results reported in PubChem BioAssay (NCATS).
Several values for one entry are separate records, joined by “and”; a condition that tells them apart may be missing. Identical values can stand only once. Inconclusive results are not listed. Activity calls are given as the source filed them. The call rests on the fitted dose curve.

What follows are compounds tested against Estrogen receptor (Homo sapiens) (UniProt P03372) (assay: qHTS assay for small molecule agonists of estrogen receptor alpha signaling (AID 588514; further: nearly all actives have a fitted effect of over 70% in size;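 on activation: 0% = vehicle only and 100% = reference agonist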)). Conditions: ER-alpha-UAS-bla HEK293, beta-lactamase ratio, 18 h; series mostly up to 76.8 µM; activation: at the top concentration.
Sequence of Estrogen receptor (Homo sapiens) (P03372 whole entry, looked up): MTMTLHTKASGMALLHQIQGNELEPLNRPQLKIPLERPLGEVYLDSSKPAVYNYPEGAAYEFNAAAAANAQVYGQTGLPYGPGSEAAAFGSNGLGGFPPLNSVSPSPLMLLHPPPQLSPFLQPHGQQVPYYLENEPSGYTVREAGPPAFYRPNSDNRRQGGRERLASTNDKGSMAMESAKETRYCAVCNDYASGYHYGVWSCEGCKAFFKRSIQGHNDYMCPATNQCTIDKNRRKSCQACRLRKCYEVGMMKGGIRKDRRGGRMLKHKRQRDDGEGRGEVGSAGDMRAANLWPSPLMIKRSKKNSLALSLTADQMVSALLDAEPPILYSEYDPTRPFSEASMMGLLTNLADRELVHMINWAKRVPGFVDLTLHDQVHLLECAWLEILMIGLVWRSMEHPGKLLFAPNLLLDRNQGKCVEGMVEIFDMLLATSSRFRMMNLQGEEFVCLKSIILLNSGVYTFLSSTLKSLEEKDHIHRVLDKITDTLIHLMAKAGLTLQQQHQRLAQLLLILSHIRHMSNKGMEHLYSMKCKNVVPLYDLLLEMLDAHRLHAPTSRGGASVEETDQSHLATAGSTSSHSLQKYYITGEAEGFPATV
Description: NIH Chemical Genomics Center [NCGC]
U.S. Environmental Protection Agency [EPA]
National Institutes of Environmental Health Sciences [NIEHS]
National Toxicology Program [NTP]
Estrogen receptor alpha (ER-alpha) is an important member of nuclear hormone receptors. ER-alpha plays important role in breast cancer as well as in other women's health issues. The majority of breast cancers is estrogen receptor (ER) positive and depends on estrogen for growth. There is also growing concern for some of environmental chemicals which may contribute the increasing the incidence of breast cancer. Therefore, it is important to understand the effect of environmental chemicals in ER-alpha signaling pathway.
NCGC Assay Protocol Summary
Using a beta-lactamase reporter-gene under control of the ER response element, a cell-based assay [ER-alpha-UAS-bla GripTiteTM cell-Based Assay from Invitrogen] was used to measure ER-alpha signaling pathway in agonist mode. ER-alpha-UAS-bla-GripTite HEK 293 cells were used with assay medium containing 2% charcoal/dextran treated FBS, 0.1 mM NEAA and 1 mM sodium pyruvate. Cells were cultured in this assay medium overnight in the flasks before the assay. The assay was performed in clear bottom black Greiner 1536-well plates. 17-beta-estradiol was used as a positive control in the screen. Library compounds were measured for their ability to either stimulate the reporter gene activity. Compounds were screened in a titration series in 1536-well format. […] Data was normalized relative to 17-beta-estradiol control (20 nM, 100%), and DMSO only wells (basal, 0%). Concentration-response titration points for each compound were fitted to the Hill equation yielding concentrations of half-maximal stimulation (EC50) and maximal response (efficacy) values.
qHTS protocol for ER-alpha beta-lactamase assay in agonist mode
[Step] [Parameter] [Value] [Description]
1. Reagent; 6 uL; 5000 cells/well
2. Incubation; 37 C for 4 hrs
4. Controls (17-beta-estradiol); 23 nL
- Dose response, start 1uM, 1:3 dilutions with duplicates
- Two columns with 20 and 0.5 nM (final) concentration.
5. Incubation; 37 C for 18 hrs
6. Detection reagent; 1 uL of CCF4-dye
7. Incubation; RT for 2 hrs
8. Detection; Fluorescence; Envision plate reader or Acumen plate reader
In the case of `CCCOC(=O)c1ccc(O)cc1`, the Potency was 5.01 µM (active) and 3.55 µM (active).
`NCCO` was tested, and the Potency was 12.6 µM (active).
In the case of `Nc1cc(-c2ccncc2)c[nH]c1=O`, the “activation” value was -1.08% (inactive).
In the case of `CN1CCC[C@H]1c1cccnc1`, the Potency was “inactive”.
`O=c1cc(-c2ccccc2)oc2ccccc12` was tested, and the “activation” value was 14.8% (inactive).
In the case of `O=C(Nc1ccccc1)c1cc([N+](=O)[O-])ccc1Cl`, the “activation” value was -1.39% (inactive).
In the case of `COc1cc(CNC(=O)CCCC/C=C/C(C)C)ccc1O`, the “activation” value was 11.7% (inactive).
With `c1ccc2sc(SSc3nc4ccccc4s3)nc2c1` the Potency was “inactive”.
In the case of `C=CCCCCCCCCC(=O)O`, the “activation” value was -2.88% (inactive).
`Nc1ccc([N+](=O)[O-])cc1O` was tested, and the Potency was “inactive”.
In the case of `Nc1ccc(O)c(C(=O)O)c1`, the Potency was “inactive”.
In the case of `CCCCCCCCCCCCCCCCCC(=O)O`, the “activation” value was 8.99% (inactive).
With `Nc1ccc(O)c([N+](=O)[O-])c1` the “activation” value was 5.95% (inactive).
